Screening results from PubChem.
Only a selection was taken, and hits are over-represented in it overall.
LmPK inhibitor: inhibitors of Leishmania mexicana pyruvate kinase. Q27686. purified LmPK, Kinase-Glo ATP luminescence, 1 h. Potency, µM (doses to about 57.5 µM), for inactives: top-dose activity change, negative = inhibition, usual class: inhibitors. 0.37% of 290,000 active; further: potency means the concentration at half of the fitted maximal effect; on the % scale 0 is the no-effect control and ±100 the full control effect
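Screened at intermediate enzyme activity to detect both inhibitors and activators: LmPK at 0.1 nM, with a 0.5 nM enzyme column as activation reference. PEP 0.5 mM, ADP 0.1 mM; ATP detected by luminescence after 1 h.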
RE007 growth inh: less growth of the S. pombe RE007 Vpr strain | S. pombe RE007 Vpr strain, BacTiter-Glo ATP luminescence, 24 h | Potency, µM (top dose mostly 92.2 µM), inactives show at the highest dose activity change, negative = less growth, actives largely listed as inhibitors | 0.21% of 360,000 active; active means well fitted falling curve with a large enough effect; inconclusive means small, poorly fitted or top-dose-only effect; inactive means no such curve, though single readings can be large or run the other way; further: potency means the concentration at half of the fitted maximal effect; on the % scale 0 is the no-effect control and ±100 the full control effect; nearly all actives have a fitted effect of over 50% in size
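Fission yeast RE007 carrying one integrated HIV-1 vpr copy, seeded at OD 0.01 in PMG+AL medium with 23 nL pinned compound. Grown 24 h at 30 degrees; viability read by BacTiter-Glo luminescence after 5 min.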
Tb PYK inh: inhibitors of Trypanosoma brucei pyruvate kinase | TbPYK enzyme, Kinase-Glo Plus ATP luminescence, 45 min | Potency, µM (series often up to 76.8 µM), without a hit: at the highest dose activity, negative = inhibition, usual class: inhibitors | Q57TT1 | AID 624173 | 0.12% of 410,000 active; further: potency means the concentration at half of the fitted maximal effect; on the % scale 0 is the no-effect control and ±100 the full control effect; nearly all actives have a fitted effect of over 50% in size
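Enzyme and substrate buffer are dispensed first and compound is pin-transferred. ADP at 130 uM final then starts the reaction, which runs 45 min at room temperature. Detection reagent is added for 10 min before luminescence is imaged.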
Cycloheximide cs: counter-screen hit for Shiga toxin inhibitors, cycloheximide; 12% of 300,000 active; cell reporter, cycloheximide protein synthesis inhibition counterscreen; max response, %; in the data active means max response mostly above about 13%, no sharp cut-off; inactive means mostly below about 14%; further: read at 38.3 µM for the half of the compounds with a filed dose; 0% is about no effect
Shiga inhibitor: Shiga toxin inhibition; Vero cells, Shiga toxin protein synthesis inhibition reporter; inhibition, % at 38.7 µM; 9.2% of 290,000 active; in the data active means inhibition mostly above about 28%, no sharp cut-off; inactive means mostly below about 43%; further: 0% is about no effect
Giardia FBPA inh: inhibitors of Giardia lamblia fructose-1,6-bisphosphate aldolase; 0.71% of 290,000 active; purified Giardia FBPA; Potency, µM (highest dose often 59.6 µM), for the others: at the highest dose activity, negative = inhibition, usual class: inhibitors; further: potency means the concentration at half of the fitted maximal effect; on the % scale 0 is the no-effect control and ±100 the full control effect; nearly all actives have a fitted effect of over 55% in size
Target sequence (A8B2U2 whole entry, looked up): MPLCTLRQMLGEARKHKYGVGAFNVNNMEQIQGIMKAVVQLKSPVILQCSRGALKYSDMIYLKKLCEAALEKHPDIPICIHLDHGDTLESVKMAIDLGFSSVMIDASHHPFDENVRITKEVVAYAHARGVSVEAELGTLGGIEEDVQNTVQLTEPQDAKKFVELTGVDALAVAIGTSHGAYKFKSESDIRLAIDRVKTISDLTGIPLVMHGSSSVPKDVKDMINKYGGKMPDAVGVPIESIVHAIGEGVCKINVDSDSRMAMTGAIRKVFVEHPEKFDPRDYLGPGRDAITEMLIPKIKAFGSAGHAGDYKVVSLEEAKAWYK
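Giardia FBPA (40 nM reagent) was preincubated 10 min at RT with compound (up to 57.5 uM final), then substrate plus GAPDH/TPI/NAD/arsenate coupling system with diaphorase/resazurin was added; resorufin fluorescence (525/598 nm) was read after 20 min.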
Active calls of the source: *; ? = inconclusive; / = no result given; [ ] = another dose, or the depositor's remark. Unless noted, the call rests on the fitted dose curve; in most records, active means well fitted curve in the direction sought with a large enough effect; inconclusive means small, poorly fitted or top-dose-only effect, or another doubt; inactive means no such curve, though single readings can be large; an effect the other way counts as inactive or inconclusive.

SMILES | LmPK inhibitor | RE007 growth inh | Tb PYK inh | Cycloheximide cs | Shiga inhibitor | Giardia FBPA inh
Cc1ccc(C(=O)Nc2ncc(Cc3ccc(F)cc3)s2)o1 | -1% | 1% | -2% | 41* | 156* | -4%
CC(C)c1ccc(-c2nc3ccccc3s2)cc1 | ? | -27% | -29% | -1 | -12 | -9%
O=C(NNC(=O)c1cccs1)c1ccccc1 | -1% | -1% | 3% | 28* | 53* | 4%
CCNC(=O)[C@H]1O[C@@H](n2cnc3c(N)nc(NCCc4ccc(CCC(=O)O)cc4)nc32)[C@H](O)[C@H]1O | / | / | / | / | / | -4%
O=C(Nc1nc(-c2cccs2)cs1)c1cccc(S(=O)(=O)N2CCCCCC2)c1 | 5% | -3% | 1% | 21* | 99* | -7%
COc1ccc(C(=O)/C=C/c2ccc(N(C)C)cc2)c(OC)c1 | 1% | -10% | 0% | 26* | 30 | 7%
Cc1cc(C)c2c(=O)cc(C(=O)Nc3sc4c(c3C#N)CCCC4)oc2c1 | / | / | -11% | / | / | /
CC1CCCCC12NC(=O)N(CC(=O)NCc1cccs1)C2=O (configuration not stated) | / | 4% | -5% | / | / | /
COc1ccccc1N1CCN(/N=C/c2cc(OC)c(OC)c(OC)c2)CC1 | 1% | -34% | 1% | 9 | 15 | -1%
NS(=O)(=O)c1cc(C(=O)Nc2ccc3c(c2)OCCCO3)ccc1Cl | -6% | 0% | 5% | 19* | 58* | -2%
O=C(Nc1cccc(F)c1)c1ccc(-c2ccccc2Cl)o1 | 2% | -19% | 0% | 66* | 105* | -21%
Cc1cccc(NC(=O)N2CCCc3ccccc32)c1C | 4% | -8% | 0% | 36* | 46 | 0%
Cc1cccc(C)c1-n1nnnc1C(c1ccnc2ccccc12)N(Cc1ccccc1)Cc1ccccc1 (configuration not stated) | / | 2% | -2% | / | / | /
O=C(CSc1ncnc2c1oc1ccccc12)N1CCN(c2ccccc2)CC1 | / | 7%[3.69 µM] | / | / | / | /
COc1cccc(C(=O)Nc2cccnc2)c1 | -25% | 3% | -9% | 48* | 70 | -2%
COc1cccc(CNC(=O)CSc2n[nH]c(-c3ccccc3Cl)n2)c1 | / | / | -2% | / | / | /
CCN1/C(=C/C(=O)c2ccco2)Sc2ccccc21 | -2% | -24% | 3% | 24* | 65 | ?
Cc1nc(N)sc1N=Nc1ccc(F)cc1 | -1% | 13% | -7% | 49* | 62* | -4%
Cc1ccc(NC(=O)CN2C(=O)CC(c3ccc(C)c(C)c3)=Nc3ccccc32)cc1 | / | / | 0% | / | / | /
O=C(Nc1nnc(-c2cccs2)s1)c1cccc(F)c1 | 0% | -11% | 5% | 19* | 59* | 0%
CC1(C(=O)NS(=O)(=O)c2cccc(OC(F)F)c2)CCN1C(=O)c1ccco1 (configuration not stated) | / | 14% | -2% | / | / | /
CCOC(=O)c1c(C)oc2c1c1c(c3ccccc32)OCN(Cc2cccnc2)C1 | 0% | -3% | -3% | 77* | 131* | 5µM*
COc1ccccc1-c1cccc([C@@H]2C[C@H]3[C@@H](CN2)CON3C)c1 | / | -10% | -6% | / | / | /
COc1ccc(-c2nc(-c3ccncc3)no2)cc1 | -9% | 4% | 0% | 53* | 88* | 11%
CC1=C(C(=O)OC2CCC(C)CC2)C(c2ccc(O)c([N+](=O)[O-])c2)NC(=O)N1 (configuration not stated) | 10% | 13% | 0% | -3 | / | 5%
O=C1NCCN(Cc2c(F)cccc2Cl)C1CC(=O)N1CCCO1 (configuration not stated) | 2% | 1% | -5% | -3 | 13 | -12%
COc1cccc(/C=C2/C(=O)NN(c3ccc(C)c(C)c3)C2=O)c1 | 6% | -4% | 5% | 8.5* | 19 | -18%
O=C(c1ccccc1)c1ccc(O)cc1O | 2% | -22% | -4% | 7 | -2 | 1%
